{"source": "the supplement of paper PMC6555819"}
{"tested_on": "VDR:RXRa (NR concentration 270 nM, RXRa partner concentration 90 nM)", "test": "PBM binding z-score (relative to random genomic background probes); higher = stronger binding; sequences stand for … in GC…GCGATTGACAGCGTAGAATGAAGG", "description": "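Protein-binding microarray (Agilent 4x180K custom design, double-stranded 60-nt probes: 5' GC cap, 34-nt variable region, 24-nt constant primer region; full probe sequence given). Purified or IVT nuclear receptor:RXRα heterodimers (3:1 NR:RXRα, mostly 270:90 nM) or homodimers were incubated for 1 h in PBS with 2% milk and no ligand, then detected with Alexa488 antibodies. Fluorescence from o1-orientation probes (~5 replicates averaged) was converted to z-scores against 500 random hg19 background probes. Variable regions are seed direct-repeat (DR0–DR5) sites, all their single-nucleotide variants and half-site ablations.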"}
{"sequence": "CTGACTGGGGCAAGGTTACCATAACGCACAGCCA", "PBM binding z-score": 0.261}
{"sequence": "TCATATAGGTAAATGCTAGGTGATAGTCCGATCT", "PBM binding z-score": 0.757}
{"sequence": "CGTCAAAGTTCAACTAAGATAACGTAAAGCACGC", "PBM binding z-score": 4.2}
{"sequence": "CGAACTAGGTCATCGACAGGACAGTGAATAGTAA", "PBM binding z-score": 2.57}
{"sequence": "CCTATCAGGCCAGGGTCACTCAAGCATTTCGCTT", "PBM binding z-score": 2.73}
{"sequence": "TCTTGTAGAACAAGCAGGTTAAGAAAGCCTGAGT", "PBM binding z-score": 0.279}
{"sequence": "GGAACGAGGGCAAGTTGAAAGCAGAGTTTGATGG", "PBM binding z-score": 0.74}
{"sequence": "TCTCGGAGGACACGAAGGTCTGAGCTTTCCAGAG", "PBM binding z-score": -0.323}
{"sequence": "CGTCCAATGTCAAAGGTCAGTGAAGAGATGACGG", "PBM binding z-score": 3.72}
{"sequence": "TCTTGTAGATCAAAGGTTAAGAGAGCCGAAGCCT", "PBM binding z-score": 1.29}
{"sequence": "ATCGAAAGGTCGAAGATGAGTATACCCACCCGAA", "PBM binding z-score": 2.36}
{"sequence": "ATCTATAGGTAAAGTTCAGTGAAAGATCGATAGA", "PBM binding z-score": 1.65}
{"sequence": "TAGCCTAGGTCATTGGGCCAGTACAGTACGCATC", "PBM binding z-score": 2.19}
{"sequence": "ATACAAAGGTGATCGTGAGGTCGTTGATACTAAC", "PBM binding z-score": 4.59}
{"sequence": "ATCGAAAGGTCGACGAGGTGAGTCTACACCGTTT", "PBM binding z-score": 5.5}
{"sequence": "CCATACGGGTCACTGACAGGTTATAGCATTTGGA", "PBM binding z-score": 3.74}
{"sequence": "TTACTAAGGTGAAGGTCGTTGATCCCTCTGTAGA", "PBM binding z-score": 1.73}
{"sequence": "ACTCGGAGGACAAAGGTCAGACCTACGCCAGTGA", "PBM binding z-score": 3.52}
{"sequence": "TCGAGTCGGTTAGGGGCATTCAGAATGGCGTCGA", "PBM binding z-score": 0.541}
{"sequence": "TGAATGAGGTTATAAGAACAGGGAACGTTGCAAA", "PBM binding z-score": 0.915}
{"sequence": "GCTGCTAGGTGAACTGATGGTCAGCTAAAGCTCG", "PBM binding z-score": -0.124}
{"sequence": "TCAGACAGGTGAAGGTAACACAGGTACGCAGTCG", "PBM binding z-score": 1.05}
{"sequence": "TTACCAAGGTGAAAGGTCGTTGATGCACGCCTTG", "PBM binding z-score": 3.14}
{"sequence": "TCTTGTAGATCAAAGGTTAAGTAAGCCGAAGCCT", "PBM binding z-score": 2.04}
{"sequence": "TCTTGTAGATCAAAGGTTATGAAAGCCGAAGCCT", "PBM binding z-score": 1.25}
{"sequence": "TCTTGTAGTTCAGCAGGTTAAGAAAGCTGGCCAA", "PBM binding z-score": 1.78}
{"sequence": "ATCTCTAGGTAAGACTCAGTCCAGTGAAGAACGC", "PBM binding z-score": 0.327}
{"sequence": "TCTAGCAGGCCAGAGGGACACTCAAGAGGTACGG", "PBM binding z-score": -0.463}
{"sequence": "TAGCCTAGGTCATTGGGCCTGTATAGTACGCATC", "PBM binding z-score": 2.38}
{"sequence": "CGTCCAAGGTCATAGGAGGTCAGTGACGACAGAT", "PBM binding z-score": 6.55}
{"sequence": "GCTGCTAGGTCAGGTTGGTCAGCTATCGGGTACG", "PBM binding z-score": 0.576}
{"sequence": "CCTAGCAGGCCCATCTGGGTCACTCAAGGCTTGA", "PBM binding z-score": -0.0613}
{"sequence": "TATCGGAGGACACGAAGGTCAGAGCTTTCCAGAG", "PBM binding z-score": 2.32}
{"sequence": "CTCGAAAGGTCGTGCTCAGGTGAGTCTACCAAAC", "PBM binding z-score": 3.35}
{"sequence": "GGAACGAGGGCATGCGAGTTGATAGCATGGCGAT", "PBM binding z-score": 2.9}
{"sequence": "AGAATGAGGTTATACCTAGATCAGGGAAGAAAGT", "PBM binding z-score": 1.11}
{"sequence": "GCTTGTAGATCAAGATTAAGAAAGACTAAGCTAA", "PBM binding z-score": -0.528}
{"sequence": "TCTTGTAGATCAACAGGAGGTTAAGCAAGATCGA", "PBM binding z-score": 0.529}
{"sequence": "TCTATTAGTTGAAGGGCAACCAACGAGTCCGTTT", "PBM binding z-score": 1.11}
{"sequence": "TGAATGAGTTTATAAGATCAGGGAACGTTGCAAA", "PBM binding z-score": 1.26}
